According to PubChem BioAssay AID602391 (National Center for Advancing Translational Sciences (NCATS), 2012):
The list shows a part of the results. Results filed as inconclusive are left out. The source made the active and inactive calls. Calls follow the shape of the dose curve; as a rule, active = well fitted inhibition curve with a large enough effect; inconclusive = small, poorly fitted or top-dose-only effect; inactive = flat fitted curve, though single readings scatter.

assay: qHTS Assay for Inhibitors of Bacillus subtilis Sfp phosphopantetheinyl transferase (PPTase): SAR in hGST A1-1; conditions: hGST A1-1 enzyme activity counter-screen; series mostly up to 114 µM
Text: The covalent attachment of a phosphopantetheinyl (4'-PP) arm to a variety of synthases and other proteins is a key posttranslational protein modification. The 4'-PP is installed on the proteins post-translationally from coenzyme A (CoA) on a conserved serine residue by action of phosphopantetheinyl transferase (PPTase) enzymes. Phosphopantetheinylation is essential for synthase activity, and removal of the PPTase gene precludes natural product synthesis in microorganisms, or in the case of fatty acid biosynthesis, renders the organism unviable. PPTase enzymes belong to a distinct structural superfamily. Within bacteria, these enzymes are grouped into two classes based upon primary structure, the AcpS-Type and Sfp-Type PPTases. […]
In search of small molecule Sfp-PPTase inhibitors, a fluorescence quenching assay was developed for detection of Bacillus subtilis Sfp-PPTase enzymatic activity in a miniaturized high-throughput format. […]
This assay sought to assess the promiscuity of test articles with an unrelated target enzyme. The appropriate target for this work was determined to be human glutathione-S-transferase, an enzyme responsible for detoxifying modifying electrophilic xenobiotics to enhance their excretion. […]

Row | SMILES | outcome
1 | COc1ccnc(NC(=S)N2CCN(c3ncc(C(F)(F)F)cc3Cl)CC2)c1 | inactive
2 | Cc1cc(C)nc(NC(=S)N2CCN(c3ccc(Cl)cc3C(F)(F)F)CC2)c1 | inactive
